Bioassay records deposited in PubChem BioAssay by National Center for Advancing Translational Sciences (NCATS).
Only some compounds are listed: those with a hit (about 0.39% of all), similar ones and a draw of the others.
Anesthetic bind: candidate novel general anesthetic via apoferritin binding; Potency, µM (doses to about 77.5 µM), inactives show at the top dose activity change, negative = displacement, most hits filed as inhibitors; AID 485281; apoferritin/1-aminoanthracene competitive binding, fluorescence; 0.074% of 350,000 active; further: potency means the concentration at half of the fitted maximal effect; on the % scale 0 is the no-effect control and ±100 the full control effect; nearly all actives have a fitted effect of over 20% in size
Target sequence (P02791 2-175 limits assumed): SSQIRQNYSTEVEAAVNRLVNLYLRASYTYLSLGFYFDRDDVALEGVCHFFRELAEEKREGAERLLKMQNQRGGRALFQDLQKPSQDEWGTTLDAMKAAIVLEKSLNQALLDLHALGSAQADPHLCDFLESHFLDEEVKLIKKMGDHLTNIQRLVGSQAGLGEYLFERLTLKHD
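Apoferritin-based anesthetic binding model; compound displacement of fluorescent 1-AMA measured as endpoint fluorescence after 10 minutes at room temperature, scaled to free-ligand and complex controls.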
MmCpn inh: blocks the Methanococcus maripaludis chaperonin Mm-Cpn. AID 504842. 0.031% of 330,000 active. purified Mm-Cpn ATPase, ADP Transcreener TR-FRET. Potency, µM (top dose mostly 76.9 µM), for inactives: top-dose activity, negative = inhibition, most hits filed as inhibitors; further: potency means the concentration at half of the fitted maximal effect; on the % scale 0 is the no-effect control and ±100 the full control effect; nearly all actives have a fitted effect of over 80% in size
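ATP (10 uM final) was added to archaeal chaperonin (25 nM final) after 10 min exposure to test compound at 37°C; after 30 min further incubation, ADP was detected by competitive TR-FRET.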
ERG Ets-DNA blk: blocks human ERG Ets domain binding to DNA; P11308; fluorescence polarization, His-ERG Ets domain / labelled DNA; Potency, µM (titrated, usually from 76.9 µM), inactives show at the highest dose FP activity, negative = inhibition, hits mostly inhibitors; 0.028% of 370,000 active; AID 624246; active means well fitted inhibition curve with a large enough effect in the polarisation, with a control signal flat; inconclusive means small, poorly fitted or top-dose-only effect, or effect the other way, or a change in a side signal; inactive means no such curve, though single readings can be large or run the other way; the % refers to the polarisation;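 further: polarization taken with two DNA probes labelled with fluorescein and Texas red; potency means the concentration at half of the fitted maximal effect; % of control where 0% means no effect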
Target sequence (P11308 whole entry, looked up, the tested form may be a part): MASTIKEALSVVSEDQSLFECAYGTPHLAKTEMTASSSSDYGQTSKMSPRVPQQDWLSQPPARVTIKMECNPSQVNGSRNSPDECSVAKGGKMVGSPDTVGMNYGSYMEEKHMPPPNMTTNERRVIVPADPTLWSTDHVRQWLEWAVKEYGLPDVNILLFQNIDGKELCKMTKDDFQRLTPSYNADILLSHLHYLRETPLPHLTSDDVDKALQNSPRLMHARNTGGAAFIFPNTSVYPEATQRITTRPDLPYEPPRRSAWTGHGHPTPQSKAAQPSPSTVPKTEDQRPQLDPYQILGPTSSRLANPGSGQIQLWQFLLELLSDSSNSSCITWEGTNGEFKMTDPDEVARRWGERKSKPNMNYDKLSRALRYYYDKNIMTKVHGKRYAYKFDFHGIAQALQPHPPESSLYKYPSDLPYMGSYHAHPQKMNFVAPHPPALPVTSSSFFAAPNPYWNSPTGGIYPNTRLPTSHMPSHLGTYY
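His-tagged ERG Ets domain (1 uM in the protein solution; 300mM KCl, 50mM Tris-HCl, 1mM EDTA, 1mM DTT, pH 7.5) received compound, then a probe mix of 5 nM fluorescein-DNA and 100nM Texas-615-DNA. Fluorescence polarization was read for both dyes.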
CCT chaperon mod: changes cytosolic chaperonin activity. purified chaperonin ATPase assay, HTRF ADP detection, 30 min. activity change, % (concentration not given with the values), hits read low. 0.3% of 360,000 active; in the data active means activity change below about -30%; further: on the % scale 0 is the no-effect control and ±100 the full control effect
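Enzyme 40 or 20 nM (batch-dependent) in Tris pH 7.4/KCl/MgCl2/DTT; cpd 76 uM single point; ATP 10 uM; 30 min 37 °C; Transcreener ADP HTRF detection, 30 min RT; ratio 665/615.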
Active calls of the source: *; u = inconclusive; x = no result shown; ! = not confirmed by another sample. Unless noted, the call rests on the fitted dose curve; in most records, active means well fitted curve in the direction sought with a large enough effect; inconclusive means small, poorly fitted or top-dose-only effect, or another doubt; inactive means no such curve, though single readings can be large; an effect the other way counts as inactive or inconclusive.

SMILES | Anesthetic bind | MmCpn inh | ERG Ets-DNA blk | CCT chaperon mod
Fc1cccc(Cl)c1CSc1nnc(COc2cccc3cccnc23)o1 | 17.8µM* | -0.1% | x | -0.9
O=C(CCS(=O)(=O)c1ccc2c(c1)NC(=O)CO2)NCCc1ccccc1 | 0.0% | 0.4% | 0.6% | 1.2
CC(C)[C@H](O)CC[C@@H](C)C1CC[C@H]2C3CC=C4C[C@@H](O)CC[C@]4(C)C3CC[C@]12C (some centres not stated) | 2.2% | x | x | x
Nc1cc(=O)[nH]c(SCc2ccc(Cl)cc2)n1 | u | -0.2% | 0.3% | 1.3
COc1ccc(CC(=O)Nc2c(C(=O)N3CCN(c4ncccn4)CC3)oc3ccccc23)cc1 | -11.0% | -4.9% | 3.4% | -68.4*
CC1(C)CC(=O)c2c(oc3c(Cl)cc(NS(=O)(=O)c4ccc(Br)cc4)cc23)C1 | 2.3% | x | 4.7% | x
CC1Cc2cc(/C(O)=C3/C(=O)C(=O)N(Cc4cccnc4)C3c3cccc(O)c3)ccc2O1 (configuration not stated) | -10.9% | 1.0% | -2.8% | -78.8*
C=CS(=O)(=O)c1ccc(Oc2ccc(S(=O)(=O)C=C)cc2)cc1 | -4.0% | -5.3% | -8.9% | -44.9*
CC[C@H](C)[C@H](NC(=O)[C@H](Cc1ccc(O)cc1)NC(=O)[C@H](Cc1cnc[nH]1)NC(=O)[C@H](CCCNC(=N)N)NC(=O)[C@H](CC(C)C)NC(=O)[C@H](C)NC(=O)[C@H](CO)NC(=O)[C@H](Cc1ccc(O)cc1)NC(=O)[C@H](Cc1ccc(O)cc1)NC(=O)[C@H](CCCNC(=N)N)NC(=O)[C@H](C)NC(=O)[C@H](CC(C)C)NC(=O)[C@H](CC(=O)O)NC(=O)[C@H](CCC(=O)O)NC(=O)[C@H](C)NC(=O)[C@@H]1CCCN1C(=O)[C@H](C)NC(=O)[C@H](CC(=O)O)NC(=O)[C@H](CCC(=O)O)NC(=O)CNC(=O)[C@@H]1CCCN1C(=O)[C@H](CC(N)=O)NC(=O)[C@H](CC(=O)O)NC(=O)[C@@H]1CCCN1C(=O)[C@H](CCCCN)NC(=O)[C@@H](N)CO)C(=O)N[C@@H](CC(N)=O)C(=O)N[C@@H](CC(C)C)C(=O)N[C@H](C(=O)N[C@H](C(=O)N[C@@H](CCCNC(=N)N)C(=O)N[C@@H](CCC(N)=O)C(=O)N[C@@H](CCCNC(=N)N)C(=O)N[C@@H](Cc1ccc(O)cc1)C(N)=O)[C@@H](C)O)[C@@H](C)CC | -3.9% | x | x | x
CCCCN(CC)CCCNC(=O)c1cn(CC)c2ccc(S(=O)(=O)N3CCc4ccccc4C3)cc2c1=O | -12.9% | 1.4% | -9.4% | -1.1
O=C(O)c1ccc(NCc2cccnc2)c([N+](=O)[O-])c1 | -5.8% | -2.6% | -2.4% | -53.4*
COc1ccccc1-n1c(SCC(=O)Nc2cccc(S(N)(=O)=O)c2)nc2ccccc2c1=O | -14.1% | 3.0% | 10.6% | -0.4
C=C[C@@]1(C)CC(=O)[C@]2(O)[C@@]3(C)[C@H](O)CCC(C)(C)[C@@H]3[C@H](O)[C@H](OC(C)=O)[C@@]2(C)O1 | -0.6% | x | x | x
COc1cc(OC)c2c(c1C(CCN1CCN(c3ccccc3)CC1)c1ccc(N(C)C)cc1)OC(=O)CC2c1ccc(N(C)C)cc1 (configuration not stated) | 11.9% | x | x | x
O=C(CC1C(=O)NCCN1C/C=C/c1ccccc1)NCCc1cnccn1 (configuration not stated) | -1.4% | 2.6% | 9.5% | -2.2
O=C(CCC1N=C2c3ccccc3N=C(SCC(=O)NCC3CCCO3)N2C1=O)NCc1ccc(F)cc1 (configuration not stated) | -11.5% | -1.1% | 6.3% | -45.8*
CCc1nnc(NC(=O)CSc2nc(-c3ccccc3)c(-c3ccccc3)o2)s1 | -1.4% | -1.6% | 5.0% | -2.8
O=C(O)COc1ccc2nsnc2c1Cl | 249.3% | 6.31µM* | -0.3% | -0.8
O=C(O)[C@H]1O[C@@H](Oc2ccc3ccc(=O)oc3c2)[C@H](O)[C@@H](O)[C@@H]1O | 0.0% | x | x | x
CN(CC(=O)Nc1ccc(F)c(F)c1)S(=O)(=O)c1cccs1 | 1.2% | 0.9% | -2.4% | -39.9*
Cc1noc(NS(=O)(=O)c2ccc(NC(=O)c3oc4ccc(Cl)cc4c3C)cc2)c1C | -18.0% | 0.6% | -0.5% | -0.9
COc1ccc(/C=C2/SC(=O)N(CCNC(=O)C3COc4ccccc4O3)C2=O)cc1 (configuration not stated) | -4.5% | 1.3% | 2.4% | 2.8
CCCCSC(=O)Nc1ccccc1 | 12.6µM* | -2.0% | -10.3% | 0.1
CCOc1ccc(/C=C(\C#N)C(=O)Nc2cccnc2)cc1 | 3.6% | -0.6% | 10.6% | -62.7*
CCOC(=O)c1c(NC(=O)CSc2nnc(-c3ccco3)o2)sc(C)c1C | u | -3.5% | 2.0% | -1.9
SMILES | Anesthetic bind | MmCpn inh | ERG Ets-DNA blk | CCT chaperon mod
CCOC(=O)N1CCN(CCC(=O)Nc2cccc(Br)c2)CC1 | -5.2% | -2.5% | 3.9% | -95.6*!
O=C(CSc1nnc(-c2cccc(S(=O)(=O)N3CCCCC3)c2)o1)c1ccc[nH]1 | -20.2% | -6.9% | 6.7% | -3.1
CCOC(=O)c1c(C)c(-c2ccccc2)n(CC(=O)NCc2cccc(OC)c2)c1C | -5.1% | x | -6.1% | x
O=c1ccc(-c2ccccc2)nn1Cc1ccc(Cl)cc1 | x | x | -12.0% | -0.1
O=C(O)c1ccccc1C(=O)Nc1ccccc1 | 3.3% | 0.5% | -7.2% | 1.4
CSCCC(NC(=O)/C(=C/c1ccco1)NC(=O)c1ccco1)C(=O)O (configuration not stated) | x | x | -1.2% | -38.1*
CCOc1ccccc1NC(=O)CNC(=O)Cc1ccccc1 | -5.4% | 1.7% | 1.3% | -42.8*
COc1ccc(-c2cc(C(F)(F)F)nc(-n3cncn3)n2)cc1 | 31.6µM* | 1.9% | -4.9% | -4.7
CCCOc1ccc(CN2C(=O)C(=O)c3cccc(C)c32)cc1 | 31.6µM* | x | 3.8% | x
CCOc1ccc(C2C(C(=O)Nc3ccc(C)cc3C)=C(C)Nc3c(C(=O)Nc4ccc(C)cc4)cnn32)cc1OC (configuration not stated) | u | x | -0.3% | x
COC(=O)c1sccc1NC(=O)CNC(=O)c1ccccc1 | -14.6% | -0.5% | -4.8% | -75.9*
O=c1c(N2CCCCC2)csc2ccc(F)cc12 | 10.2% | x | 5.0% | x
Cc1cc2ccccc2n1CCNC(=O)c1ccc(Br)cc1 | -13.6% | x | -4.2% | x
Cc1cc2cc(CNC(=O)c3cccs3)ccc2n1C | -9.6% | u | 17.8µM* | 0.4
COc1ccccc1-c1nc2c3ccccc3nc(=S)n2[nH]1 | -8.9% | -0.1% | 4.0% | -1.1
CCn1c(=O)c(CCC(=O)N2CCN(c3ccccn3)CC2)c(C)c2c(C)nn(-c3cccc(C)c3)c21 | -0.4% | -9.0% | 5.2% | -35.5*
NC(=O)CSc1nnc(-c2cccc(S(=O)(=O)N3CCCCC3)c2)o1 | -7.8% | -1.9% | -0.7% | -56.7*
CCN(CCCCO)c1nc(C)nc2c1c(C)c(C)n2-c1c(C)cc(C)cc1C | -4.1% | x | x | x
CCOc1ccc(NC(=S)c2ccc3ccccc3n2)cc1 | 3.7% | -3.2% | -7.0% | -30.0*
CC(N)COC(=O)C(CCCCN)NC(=O)Cc1c(-c2ccc3ccccc3c2)[nH]c2c1ccc1ccccc12 (configuration not stated) | 3.0% | x | x | x
Cc1oc(-c2ccc(Cl)cc2)nc1CS(=O)CC(=O)NCCc1ccccc1 (configuration not stated) | -11.5% | x | 3.5% | x
COc1ccc(CNc2oc(-c3ccc(COc4ccccc4C)o3)nc2C#N)cc1 | 94.1% | x | -1.8% | x
CC1CCN(S(=O)(=O)c2ccc(Cl)cc2)CC1 | -17.2% | 0.6% | -8.9% | -42.7*
Cc1cc(C)cc(C(=O)NCCn2cc(SCC(=O)N3CCOCC3)c3ccccc32)c1 | -3.2% | 1.5% | 8.0% | -31.6*
CCOCCCn1c(SCC(=O)NC2CCCCC2)nc2ccccc2c1=O | x | x | x | -85.9*
CCNc1c([N+](=O)[O-])c(=O)n(CC)c2ccccc12 | -1.2% | 1.1% | -2.6% | -1.2
Cc1cccc(OCc2nc(C#N)c(N3CCCC3)o2)c1 | -4.0% | 5.7% | 12.9% | -30.2*
CCOC(=O)c1c(NC(=O)CSc2nnc(-c3ccco3)o2)sc(C(C)=O)c1C | u | x | 1.8% | -59.8*
CCCN(CC(=O)Nc1ccc(F)c(F)c1F)C(=O)C1CC(=O)N(Cc2ccccc2)C1 (configuration not stated) | x | 0.5% | 35.5µM* | -0.3
